# Laboratory results as given in the antibiotic and cytotoxicity screens of Wong et al. (2023).
# In all, about 39,000 compounds went through this assay and about 3,300 (8.5%) were called active. The list comes from a sample in which actives are over-represented; it also holds similar structures and randomly drawn compounds.
# Tested on: HepG2
# Experiment: cytotoxicity call (relative viability < 0.9)
# Details: 10 µM
row,Compound,cytotoxicity call
1,C[C@H]1CN([C@@H](C)CO)C(=O)c2c(c3ccccc3n2C)-c2ccccc2CO[C@H]1CN(C)CC1CCCCC1,inactive
2,Cc1noc(C)c1NC(=O)N(C)C[C@H]1Oc2ccc(NC(=O)C3CC3)cc2CC(=O)N([C@@H](C)CO)C[C@@H]1C,inactive
3,COCC(=O)N1C[C@H](C)[C@H](OC)CN(C)C(=O)c2ccc(NC(=O)Nc3ccccc3)cc2OC[C@@H]1C,inactive
4,C[C@H]1CN([C@@H](C)CO)C(=O)Cc2cc(NC(=O)C3CC3)ccc2O[C@@H]1CN(C)Cc1ccc(Oc2ccccc2)cc1,inactive
5,C[C@H](CO)N1C[C@H](C)[C@@H](CN(C)Cc2ccc(C(=O)Nc3ccccc3N)cc2)Oc2c(NS(C)(=O)=O)cccc2C1=O,inactive
6,COc1ccc(S(=O)(=O)N(C)C[C@@H]2OCCCC[C@H](C)Oc3ccc(NC(=O)CCC(F)(F)F)cc3C(=O)N([C@@H](C)CO)C[C@H]2C)cc1,inactive
7,C[C@H]1CN([C@@H](C)CO)S(=O)(=O)c2ccc(-c3cncnc3)cc2O[C@H]1CN(C)C(=O)NC1CCCC1,inactive
8,CC(C)N1CC[C@H](CN(C)Cc2ccc(Oc3ccccc3)cc2)Oc2c(NC(=O)c3ccncc3)cccc2C1=O,inactive
9,NC(=O)c1ncn([C@H]2O[C@@H](COP(=O)(O)O)[C@@H](O)[C@@H]2O)c1N,inactive
10,Cc1nn2cc(CN)nc2s1,inactive
11,C[C@@H]1CN([C@@H](C)CO)C(=O)c2cc(NC(=O)Nc3ccccc3)ccc2O[C@@H](C)CCCCO[C@H]1CN(C)C(=O)Nc1ccc(C(F)(F)F)cc1,inactive
12,C=CCN1C(=O)[C@@]2(O[C@H](CCOC(=O)NCCCCCC(=O)NO)[C@@H]([Si](C)(C)c3ccc(OC)cc3)[C@@H]2C)c2cc(I)ccc21,inactive
13,C[C@@H]1CCCCO[C@@H](CN(C)Cc2ccc(C(F)(F)F)cc2)[C@H](C)CN([C@H](C)CO)C(=O)c2cc(NS(=O)(=O)c3cn(C)cn3)ccc2O1,inactive
14,C[C@@H]1CN([C@H](C)CO)C(=O)c2cc(C#CC3(O)CCCC3)cnc2O[C@@H]1CN(C)C(=O)CN(C)C,inactive
15,C[C@H](CO)N1C[C@H](C)[C@H](CN(C)S(=O)(=O)c2ccccc2)Oc2ncc(C#Cc3cccc(F)c3)cc2C1=O,inactive
16,Cc1ccc(S(=O)(=O)Nc2ccc3c(c2)C(=O)N([C@@H](C)CO)C[C@@H](C)[C@@H](CN(C)C(=O)Nc2cccc4ccccc24)OCCCC[C@H](C)O3)cc1,inactive
17,C[C@@H]1CCCCO[C@H](CN(C)Cc2ccc(Cl)c(Cl)c2)[C@H](C)CN([C@@H](C)CO)C(=O)c2cc(NS(=O)(=O)c3ccccc3)ccc2O1,inactive
18,CCCN(C)C[C@H]1OCCCC[C@@H](C)Oc2ccc(NS(=O)(=O)c3ccc(Cl)cc3)cc2C(=O)N([C@@H](C)CO)C[C@H]1C,active
19,C[C@@H]1CN([C@@H](C)CO)C(=O)Cc2cc(NC(=O)c3ccncc3)ccc2O[C@@H]1CN(C)S(=O)(=O)c1ccccc1,active
20,O=Cc1ccc[nH]1,inactive
21,C[C@H]1CCCCO[C@H](CN(C)C(=O)Nc2ccc(C(F)(F)F)cc2)[C@@H](C)CN([C@@H](C)CO)C(=O)c2cc(NC(=O)c3ccccc3)ccc2O1,inactive

row,Compound,cytotoxicity call
1,CCOC(=O)C[n+]1ccccc1C,inactive
2,CCCCOc1ccc(CC(=O)NO)cc1,active
3,O=C1N[C@H]2[C@@H]1[C@@H]1C=C[C@H]2C1,inactive
4,C[C@@H]1CN([C@H](C)CO)C(=O)c2cc(NC(=O)C3CC3)ccc2O[C@H]1CN(C)C(=O)Nc1ccc2c(c1)OCO2,inactive
5,O=C(C[C@H]1CC[C@H](NC(=O)Cc2ccccn2)[C@H](CO)O1)NCCc1ccncc1,inactive
6,C[C@H](CO)N1C[C@H](C)[C@@H](CN(C)Cc2cccc(C(=O)O)c2)Oc2ncc(C#CC(C)(C)O)cc2C1=O,inactive
7,Cc1noc(C)c1S(=O)(=O)Nc1ccc2c(c1)CC(=O)N([C@H](C)CO)C[C@@H](C)[C@H](CN(C)Cc1ccc(-c3ccccc3)cc1)O2,inactive
8,C[C@H](CO)N1C[C@H](C)[C@H](CN(C)Cc2ccc(C(=O)Nc3ccccc3N)cc2)Oc2ccc(NC(=O)Cc3cn(C)c4ccccc34)cc2CC1=O,active
9,COc1ccc(NC(=O)N(C)C[C@H]2Oc3ccc(NS(=O)(=O)c4cn(C)cn4)cc3CC(=O)N([C@H](C)CO)C[C@H]2C)cc1,inactive
10,C[C@H]1CCCCO[C@H](CN(C)S(=O)(=O)c2cn(C)cn2)[C@@H](C)CN([C@@H](C)CO)C(=O)c2cc(NS(C)(=O)=O)ccc2O1,inactive
11,CN1CCN(C(=O)C[C@@H]2C[C@H]3c4cc(NC(=O)c5ccc6c(c5)OCO6)ccc4O[C@H]3[C@@H](CO)O2)CC1,inactive
12,CCCCCCCCCCCCC[N+](C)(C)Cc1ccccc1,active
13,COc1ccc(S(=O)(=O)Nc2ccc3c(c2)C(=O)N([C@H](C)CO)C[C@H](C)[C@@H](CN(C)C(=O)Nc2ccc4c(c2)OCO4)OCCCC[C@@H](C)O3)cc1,inactive
14,N=C(N)SC=CC(=O)O,inactive
15,COc1cc(C(=O)NC2CCN(C)CC2)ccc1Nc1ncc2c(n1)N(C1CCC(O)CC1)CCC(=O)N2C (configuration not stated),inactive
16,C[C@@H]1CN([C@H](C)CO)C(=O)c2cc(NS(=O)(=O)c3ccccc3)ccc2O[C@@H]1CN(C)Cc1ccc(Cl)c(Cl)c1,active
17,COc1cccc(NC(=O)N(C)C[C@@H]2Oc3cc(C#CC4(O)CCCC4)ccc3S(=O)(=O)N([C@H](C)CO)C[C@H]2C)c1,inactive
18,N#C[C@H](c1ccccn1)N1CCOCC1,inactive
19,CCN1CCCC1CNC(=O)c1cc(S(=O)(=O)CC)c(N)cc1OC (configuration not stated),active
20,COc1ccccc1S(=O)(=O)N(C)C[C@H]1Oc2cc(Br)ccc2S(=O)(=O)N([C@H](C)CO)C[C@H]1C,inactive
21,C[C@@H]1CN([C@H](C)CO)C(=O)c2cc(NC(=O)Nc3ccccc3)ccc2O[C@@H](C)CCCCO[C@@H]1CN(C)Cc1ccc2c(c1)OCO2,inactive

row,Compound,cytotoxicity call
1,C[C@@H]1CN([C@@H](C)CO)S(=O)(=O)c2ccc(C3=CCCC3)cc2O[C@@H]1CN(C)C(=O)C1CCOCC1,inactive
2,COc1ccc(CN(C)C[C@H]2OCCCC[C@@H](C)Oc3ccc(NC(=O)Nc4ccc(C(F)(F)F)cc4)cc3C(=O)N([C@H](C)CO)C[C@@H]2C)cc1,active
3,COc1ccc(S(=O)(=O)N(C)C[C@H]2Oc3c(cccc3N(C)C)C(=O)N([C@@H](C)CO)C[C@H]2C)cc1,inactive
4,COc1ccc2c3c([nH]c2c1)[C@H](CO)N(CC1CCCCC1)C[C@]13CN(C1)C(=O)Nc1cccc(c1)F,inactive
5,CC(N)O.Cc1cc(CC(C)CC(C)(C)C)n(O)c(=O)c1 (configuration not stated),active
6,Cc1noc(C)c1NC(=O)Nc1ccc2c(c1)CC(=O)N([C@@H](C)CO)C[C@@H](C)[C@H](CN(C)C(=O)NC(C)C)O2,inactive
7,C[C@H](CO)N1C[C@H](C)[C@H](CN(C)Cc2ccc(C(F)(F)F)cc2)Oc2ccc(NC(=O)Nc3ccc(F)cc3)cc2C1=O,inactive
8,CC[C@@]1(O)C(=O)OCc2c1cc1n(c2=O)Cc2c-1nc1cc(F)c(C)c3c1c2[C@@H](N)CC3,active
9,CO[C@H]1CN(C)C(=O)c2cc(NC(=O)CC(F)(F)F)ccc2OC[C@@H](C)N(S(=O)(=O)c2cn(C)cn2)C[C@H]1C,inactive
10,C=c1cc(C)ccc1=C1NN=C(NC(C)=O)O1,inactive
11,O=C(C[C@@H]1C=C[C@@H](NS(=O)(=O)c2ccc(F)cc2)[C@@H](CO)O1)NCCN1CCCCC1,inactive
12,Cc1cc(C(=O)Nc2cccc3c2O[C@@H](CN(C)C(=O)NC2CCCCC2)[C@H](C)CN([C@H](C)CO)C3=O)n(C)n1,inactive
13,C[C@H](CO)N1C[C@H](C)[C@@H](CN(C)S(=O)(=O)c2cccs2)OCCCC[C@H](C)Oc2ccc(NC(=O)Nc3ccc(C(F)(F)F)cc3)cc2C1=O,inactive
14,C[C@@H]1CN([C@@H](C)CO)C(=O)c2cc(NC(=O)Nc3ccc(C(F)(F)F)cc3)ccc2O[C@@H]1CN(C)CC1CCCCC1,active
15,C[C@H](CO)N1C[C@H](C)[C@H](CN(C)CC2CC2)Oc2ccc(NS(=O)(=O)c3ccc(F)cc3)cc2C1=O,inactive
16,C[C@@H]1CN([C@@H](C)CO)C(=O)c2cc(NC(=O)CCCN(C)C)ccc2O[C@H]1CN(C)S(=O)(=O)c1cccs1,inactive
17,C[C@H](CO)N1C[C@H](C)[C@H](CN(C)C)Oc2cc(C#C[C@@H](C)O)ccc2S1(=O)=O,inactive
18,Cc1noc(C)c1NC(=O)N(C)C[C@@H]1OCCCC[C@@H](C)Oc2ccc(NC(=O)C3CCCCC3)cc2C(=O)N([C@H](C)CO)C[C@H]1C,inactive
19,CN1CCN(C(=O)c2nn(C)c3c2CCN(S(C)(=O)=O)C3)CC1,inactive
